# ChEMBL document CHEMBL4513216, “Probing the Open Global Health Chemical Diversity Library for Multistage-Active Starting Points for Next-Generation Antimalarials” (ACS Infect Dis, 2020)
# Screen size: about 69,000 compounds; about 8,600 (12%) showed an effect of 50% or more. The entries come from a sample that favours strong results as a whole.
# Tested on: Plasmodium berghei
# Experiment: Screen against P. berghei liver stage (PbLuc), transformed with Luciferase, at 10uM
# Format: functional, HepG2
# Conditions: tested at 10 uM
row,Compound,INHIBITION
1,CN(Cc1cnn(C)c1)C(=O)NCc1nnc2n1CCC2,-22.6%
2,COc1ccc(C(C)NCCC(N)=O)cc1F (stereo unspecified),49.4%
3,NC(=O)CN1CCCC(Cc2ccc(N)nn2)C1 (stereo unspecified),8.72%
4,O=C(C[C@@H]1COC[C@H]2CN(Cc3cccnc3)C[C@@H]12)N1CCOCC1,19.5%
5,O=C(Nc1ccc(Cl)cn1)c1nn(C2CCS(=O)(=O)C2)c2c1CCCC2 (stereo unspecified),83.9%
6,CN(C)[C@@H]1CCN(c2ncc(F)cn2)[C@H]1Cc1cccnc1,9.72%
7,CC(C)=CCN1CCN(Cc2nccn2C)C(C)C1 (stereo unspecified),35.77%
8,O=C(c1cccnc1)N1Cc2nccn2CC(COc2cccnc2)C1 (stereo unspecified),9.51%
9,COCc1nc(C(=O)NS(=O)(=O)c2ccc(F)c(F)c2)cs1,21.1%
10,O=C(NCC(F)(F)F)c1ccc(-n2cncn2)nn1,-17.8%
11,Cc1oc(-c2nc(C#N)c(NC(C)C)o2)cc1S(=O)(=O)N1CCCC1,34.6%
12,CCC1COCCN1C(=O)NCc1nccn1Cc1ccccc1 (stereo unspecified),40.7%
13,CN(Cc1cnn(C)c1)C(=O)NCC1CCS(=O)(=O)C1 (stereo unspecified),-22.3%
14,CO[C@H]1CCN(c2ncc(F)cn2)[C@@H]2CN(Cc3ccco3)C[C@H]12,49.1%
15,NCC1[C@H]2CN(Cc3ccccc3F)C[C@@H]12 (stereo partly specified),45.7%
16,CCC(=O)N1CCN(c2ncnc3c(C)nn(C)c23)CC1,50.7%
17,COc1ccc(-c2cnc(N(C)C)nc2C2CN(C(C)=O)CCO2)cc1 (stereo unspecified),7.52%
18,c1cnc(N2CCCC(NCc3cccc4c3OCCO4)C2)nc1 (stereo unspecified),22.9%
19,Cc1cccc(C)c1OCCNC(=O)C(C)n1cncn1 (stereo unspecified),-42.3%
20,c1cncc(-c2ccc3c(c2)C2(CC3)CCN(c3nncs3)CC2)c1,76.8%
21,CS(=O)(=O)N1Cc2ccccc2CC2(CCN(Cc3ccccc3)C2)C1 (stereo unspecified),55.7%
22,COc1ccc2c(c1)CC(C1CCOCC1)N(C(=O)c1ccn(C)n1)C2 (stereo unspecified),2.45%

row,Compound,INHIBITION
1,CS(=O)(=O)c1cc(S(N)(=O)=O)ccc1NCC1CCCO1 (stereo unspecified),30%
2,COC(=O)CCC(=O)N1CCc2nc(C(=O)N3CCOCC3)sc2CC1,-4.99%
3,O=C(Cc1c(F)cccc1Cl)Nc1cccc(N2CCCC2)c1,43.4%
4,CCN(CC)S(=O)(=O)N(CC)Cc1ccc2c(c1)OCCO2,-19.9%
5,CCCC(=O)N(C)CC(=O)Nc1ccc(Br)cn1,-9.37%
6,O=C(c1cccc(CNCC=Cc2ccccc2)c1)N1CCCC1,58.5%
7,CNc1nc(N2CCC3(CCCNC3=O)C2)nc2c1CCC2 (stereo unspecified),-7.17%
8,CCS(=O)(=O)N1CCC2(CCN(Cc3cccc(OC)c3)CC2)CC1,34.6%
9,c1ccc(CNC[C@H]2COCc3nc4cccnc4n32)cc1,54.7%
10,Cc1cc(C)cc(NC(=O)CC2CN(Cc3ccccc3)CCO2)c1 (stereo unspecified),-10.9%
11,Cn1cc(N2CC3(CCN(C(=O)c4cccn4C)CC3)OCC2=O)cn1,73%
12,Fc1ccc(CN2CCO[C@H]3[C@H](OCC4CCCC4)CC[C@@H]32)cc1,66.8%
13,CC(Cc1cccc(F)c1)NCc1cnc(N2CCN(C)CC2)nc1 (stereo unspecified),23.2%
14,Cc1noc(-c2cccnc2N(C)Cc2cc(C)on2)n1,50.8%
15,CCC(O)CNc1nccc(-c2ccc(C)nc2C)n1 (stereo unspecified),-8.9%
16,O=C(O)c1cc(N2C[C@H](NC(=O)C3CCOCC3)[C@@H](C3CC3)C2)ccn1,3.68%
17,CCc1cc(NCCc2cccnc2)n2nc(C)c(C)c2n1,-1.6%
18,C1CCC(NCCN2CCOCC2)C1,5.41%
19,Cc1nc(C)n(CC2CN(Cc3ccncc3)Cc3nccn3C2)n1 (stereo unspecified),-15.6%
20,CO[C@@H]1CCN(Cc2c(C)noc2C)[C@@H]2CN(Cc3cccnc3)C[C@@H]21,22.6%
21,CC(NC(=O)CN(C)C(C)C)c1ccc(Oc2cccnc2)c(F)c1 (stereo unspecified),23.5%
22,CO[C@H]1CCN(S(=O)(=O)c2cccs2)[C@H]1Cc1ccncc1,7.77%

row,Compound,INHIBITION
1,Cc1cnn(CCNCC(O)COc2c(Cl)cccc2Cl)c1 (stereo unspecified),-32%
2,COCCn1cnc2ccc(NC(=O)c3c(C)noc3C)cc2c1=O,35.7%
3,Cc1csc(N2CCN(Cc3ccccn3)CC2)n1,34.2%
4,CCN1CCN(C(=O)COCc2nc(-c3ccncc3)no2)CC1,-2.92%
5,Oc1ccc([C@H]2Oc3cc(O)cc(O)c3C[C@@H]2O)cc1,7.5%
6,COCc1cc(CN(C)C(=O)c2c[nH]nc2-c2cccc(F)c2)n[nH]1,-11.2%
7,COCC(=O)N1CCC2(CC1)C(=O)N(Cc1cccnc1)CCN2C,43.2%
8,Cc1nc(COCc2cnc3n2CCN(CC2CCC2)C3C)cs1 (stereo unspecified),50.2%
9,CCN(CC)S(=O)(=O)N1C[C@H]2CC[C@@H](C1)N(Cc1cscn1)C2=O,51.1%
10,CC(C)c1nc(CN(C)Cc2cnc(N3CCOCC3)nc2)no1,74.7%
11,COc1ccc(CN2CCO[C@H]3CN(C(=O)C4CC4)CC[C@H]3C2=O)cc1,-47%
12,CN(Cc1n[nH]c2c1CCC2)C(=O)CCc1cc2n(n1)CCCNC2,0.72%
13,CCOc1ncccc1C(=O)N1CCCC1c1c(C)nn(C)c1Cl (stereo unspecified),-19.9%
14,CC(C)Cc1nc(-c2ccnc(N3CCNCC3)n2)no1,31.2%
15,CCC(=O)NCCNC(=O)c1nn(C)c(C)c1Cl,-23%
16,O=C(NCCOC1CCCCC1)c1ccc(-c2ccco2)[nH]c1=O,-14.6%
17,CCN(CC)CC1CN(Cc2ccc(C)s2)Cc2nccn2C1 (stereo unspecified),-30.6%
18,CC(O)CN1CCN(Cc2cccc(C(=O)N3CCCCC3)c2)CC1 (stereo unspecified),37.9%
19,Cc1cnn(CCC(=O)N2CCCC(c3noc(C)n3)C2)c1 (stereo unspecified),-4.16%
20,Cc1cc(C)n(C2CN(CC(=O)N(C)Cc3cnn(C)c3)C2)n1,32.9%
21,Cc1ccc2c(n1)N(CCN(C)C)CCN(C(=O)c1ccc[nH]1)C2,10.8%
22,Cc1ccc(CC(=O)N2CCCC(n3nc(C)cc3C)C2)cn1 (stereo unspecified),5.03%
